# Where a name gives a salt, the structure may show the parent alone. ± gives the standard deviation.
# Tested on: THP-1
# Assay: THP-1 cell loss relative to DMSO control; higher = more host cell loss (toxicity); extreme values may be limits of the assay
# Conditions: 10 µM; 4 days; infection: M. tuberculosis H37Rv
# Procedure: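 OICR kinase inhibitor library screened in duplicate at 10 uM against M. tuberculosis-infected THP-1 macrophages, 4 days at 37 C. THP-1 cell loss (cytotoxicity or loss of adherence) was quantified from Hoechst-stained nuclei counts by high-content imaging and normalised to the 1% DMSO control; 100 = complete loss of host cells.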
row,SMILES,THP-1 cell loss
1,Oc1ccc(Nc2nc(-c3ccc(Cl)cc3)cs2)cc1 [2-(p-Hydroxyanilino)-4-(p-chlorophenyl) thiazole],100%
2,O=C(Nc1cccc(Cl)c1)Nc1ncc(CCNc2ncnc3ccsc23)s1,80.2 ± 4.3%
3,Cc1ncc(-c2ccnc(Nc3ccc(S(C)(=O)=O)cc3)n2)n1C(C)C,100%
4,O=C1c2ccc(O)c(O)c2C(=O)c2c(O)ccc(O)c21 [Quinalizarin],4.66 ± 6.6%
5,Cn1cncc1[C@@](N)(c1ccc(Cl)cc1)c1ccc2c(c1)c(-c1cccc(Cl)c1)cc(=O)n2C [Tipifarnib],29.6 ± 27%
6,CN(c1ncccc1CNc1nc(Nc2ccc3c(c2)CC(=O)N3)ncc1C(F)(F)F)S(C)(=O)=O,100%
7,CC(=O)Nc1ccc([C@H](C)C(=O)Nc2ncc(C(C)C)s2)cc1,100%
8,Cn1cnc2c(F)c(Nc3ccc(Br)cc3Cl)c(C(=O)NOCCO)cc21,82.3 ± 9.6%
9,COc1cc(OC)c(/C=C/S(=O)(=O)Cc2ccc(OC)c(NCC(=O)O)c2)c(OC)c1,44.7 ± 2.4%
10,NS(=O)(=O)c1nn2cc(-c3ccccc3)nc2s1,5.48 ± 7.7%
11,Fc1ccc(Cl)cc1-c1nc(Nc2ccncc2)c2nccnc2n1,7.31 ± 3.9%
12,CCN1/C(=C/C(C)=O)Sc2ccc(OC)cc21,12.5 ± 2.4%
13,Nc1nccc(-c2ccc3noc(-c4ccc(Cl)cc4)c3c2)n1 [PIM 1 Inhibitor 2],9.99 ± 7.3%
14,CN(C)c1cc2c(Nc3ccc4c(cnn4Cc4ccccc4)c3)ncnc2cn1,62.6 ± 18%
15,O=C(Nc1cccc(Nc2ncc(Br)c(NCCc3cnc[nH]3)n2)c1)N1CCCC1,36 ± 15%
16,CCN(CCO)CCCOc1ccc2c(Nc3cc(CC(=O)Nc4cccc(F)c4)[nH]n3)ncnc2c1,7.76 ± 6.5%
17,CCCCCCCCCCCCCCCCn1cc[n+](Cc2ccccc2)c1C,100%

row,SMILES,THP-1 cell loss
1,CN(C)CCOc1cc(-c2cn[nH]c2)ccc1NC(=O)C1COc2ccccc2O1 (centres undefined),0%
2,CO[C@@H](C(=O)N1Cc2[nH]nc(NC(=O)c3ccc(N4CCN(C)CC4)cc3)c2C1)c1ccccc1,19.1 ± 3.7%
3,Nc1nc(Nc2ccc(S(N)(=O)=O)cc2)nn1C(=S)Nc1c(F)cccc1F [Cdk1/2 Inhibitor III],5.81 ± 8.1%
4,N#CC(c1ccnc(NCCc2cccnc2)n1)c1nc2ccccc2s1 (centres undefined),100%
5,Cc1cnc(Nc2ccc(OCCN3CCCC3)cc2)nc1Nc1cccc(S(=O)(=O)NC(C)(C)C)c1,100%
6,O=C(NC[C@H](O)CO)c1ccncc1Nc1ccc(I)cc1F,100%
7,Cc1ccc(C(=O)Nc2cccc(C(F)(F)F)c2)cc1-c1ccc2nc(NCCN3CCOCC3)ncc2c1,100%
8,Cc1ccc(Nc2nccc(N(C)c3ccc4c(C)n(C)nc4c3)n2)cc1S(N)(=O)=O [Pazopanib hydrochloride],100%
9,Cc1cc(C)c(/C=C2\C(=O)Nc3ccccc32)[nH]1,34.2 ± 39%
10,Cc1ccc2nc(NCCN)c3ncc(C)n3c2c1,100%
11,Nc1[nH]nc2nc3ccccc3nc12,3.97 ± 5.6%
12,OCCn1cc(-c2ccc3c(c2)CC/C3=N\O)c(-c2ccncc2)n1,9.27 ± 7.9%
13,COc1nccc(-c2c(-c3ccc(F)cc3)ncn2C2CCC(O)CC2)n1 (centres undefined),1.08 ± 1.5%
14,O=S(=O)(Nc1ccccn1)c1ccc(N=Cc2c(O)[nH]c3ccc4ncsc4c23)cc1,100%
15,C=CC(=O)Nc1cc2c(Nc3ccc(F)c(Cl)c3)ncnc2cc1OCCCN1CCOCC1,100%
16,Nc1nc(Nc2ccc(S(N)(=O)=O)cc2)nn1C(=O)c1c(F)cccc1F,100%
17,O=C1NC(=O)c2c1c(-c1ccccc1)cc1[nH]c3ccc(O)cc3c21,77.75 ± 0.7%
